About 83,000 compounds went through this panel and 20% of them were active in at least one assay; those are over-represented in the sample as a whole.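 Assay: single dose, 48 h. Readout: percent growth (0 = no net growth; negative = cell death). Active: <10.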 The source made the active and inactive calls.
Assays:
Test in all cases: NCI-60 one-dose screen, 48 h (100 = growth as untreated, 0 = no growth, -100 = all killed)
Conditions in all cases: 10 µM
T-47D breast = tested on: T-47D breast
BT-549 breast = tested on: BT-549 breast
MDA-MB-435 melanoma = tested on: MDA-MB-435 melanoma
SW-620 colon = tested on: SW-620 colon
MCF7 breast = tested on: MCF7 breast
HCT-116 colon = tested on: HCT-116 colon
HCC-2998 colon = tested on: HCC-2998 colon
KM12 colon = tested on: KM12 colon
MDA-MB-468 breast = tested on: MDA-MB-468 breast

Measured: growth

O=C(Nc1ccc(Cl)c([N+](=O)[O-])c1)Nc1ccc(Cl)c([N+](=O)[O-])c1
inactive: MDA-MB-435 melanoma 13.3% | SW-620 colon 18.7% | HCC-2998 colon 12.7%
active: T-47D breast 1.86% | BT-549 breast -11.6% | MCF7 breast -5.85% | HCT-116 colon 9.36% | KM12 colon 5.87% | MDA-MB-468 breast -27.2%

N#Cc1c(NC(=O)c2ccc(C(O)(C(F)(F)F)C(F)(F)F)cc2)sc2c1CCC(=O)C2
active: T-47D breast -60.5% | BT-549 breast -64.4% | MDA-MB-435 melanoma -45.2% | SW-620 colon -52.8% | MCF7 breast -62.1% | HCT-116 colon -77.7% | HCC-2998 colon -95.6% | KM12 colon -53.8% | MDA-MB-468 breast -90%

NS(=O)(=O)c1ccc(NC(=O)CSc2ccc(-c3ccc(Cl)cc3)nn2)c(Br)c1
inactive: T-47D breast 41.6% | BT-549 breast 26.8% | MDA-MB-435 melanoma 84.8% | SW-620 colon 82.8% | MCF7 breast 26.8% | HCT-116 colon 26.6% | HCC-2998 colon 58.2% | KM12 colon 64.6%
active: MDA-MB-468 breast -3.52%

O=C(CSc1nnc(-c2c[nH]c3ccccc23)n1-c1ccccc1)c1ccc(Br)cc1
inactive: T-47D breast 22% | BT-549 breast 65.2% | MDA-MB-435 melanoma 40.9% | SW-620 colon 79.8% | MCF7 breast 53.4% | HCT-116 colon 54.3% | HCC-2998 colon 31.7% | KM12 colon 34.6% | MDA-MB-468 breast 22%

COc1ccc2[nH]c(O)c(N=NC(=O)COc3ccc(NC(=O)Nc4ccc(Cl)c(Cl)c4)cc3)c2c1
active: T-47D breast -72.1% | BT-549 breast -20.6% | MDA-MB-435 melanoma -88.8% | SW-620 colon 3.28% | MCF7 breast -26% | HCT-116 colon -42% | HCC-2998 colon -67.4% | KM12 colon -31% | MDA-MB-468 breast -57.8%

Cc1cccc2cc(-c3cc(-c4ccccc4)nc(=O)[nH]3)c(Cl)nc12
inactive: T-47D breast 76.7% | BT-549 breast 84.4% | MDA-MB-435 melanoma 99.8% | SW-620 colon 87.7% | MCF7 breast 29.3% | HCT-116 colon 63.4% | HCC-2998 colon 102% | KM12 colon 73.5% | MDA-MB-468 breast 83.6%

COc1ccc(-c2cc(-c3cc(C(=O)c4ccccc4)n4ccc(C)cc34)nc(N)c2C#N)cc1
inactive: T-47D breast 65.1% | BT-549 breast 22.4% | MDA-MB-435 melanoma 78.5% | SW-620 colon 78.9% | MCF7 breast 53.3% | HCT-116 colon 58.1% | HCC-2998 colon 80.9% | KM12 colon 85.4% | MDA-MB-468 breast 48.6%

CS(=O)(=O)Nc1ccc(-c2ccc3c(c2)ncn3-c2ccc(NC(=O)Nc3ccc(Cl)c(C(F)(F)F)c3)cc2)cc1
active: T-47D breast -31.2% | BT-549 breast -83.8% | MDA-MB-435 melanoma -85.4% | SW-620 colon -67% | MCF7 breast -77.8% | HCT-116 colon -87.7% | HCC-2998 colon -73.6% | KM12 colon -57.8% | MDA-MB-468 breast -50.7%

O=C(O)CCCCCCCCCCN1C(=O)/C(=C/c2cnc(-c3ccc(Cl)cc3)s2)SC1=S
inactive: T-47D breast 47.2% | MDA-MB-435 melanoma 49% | SW-620 colon 27.6% | MCF7 breast 27.1% | HCC-2998 colon 82.4% | KM12 colon 14% | MDA-MB-468 breast 52.3%
active: BT-549 breast -17.1% | HCT-116 colon 4.89%

CC(=O)Nc1ccc(-n2cnc3cc(-c4ccc(O)cc4)ccc32)cc1F
active: MDA-MB-435 melanoma -25.7% | KM12 colon 4.96% | MDA-MB-468 breast -12.3%
inactive: T-47D breast 29.9% | BT-549 breast 60.3% | SW-620 colon 28.2% | MCF7 breast 26.3% | HCT-116 colon 13.9% | HCC-2998 colon 33.3%

CCCCCCCCCCCCCCCCCCCC(=O)NCCc1c[nH]c2ccc(OC(=O)CCCC(=O)OCCOOCCOOCCOOCCOOCCOOCCOOCCOOCCOOCCOOCCOOCCOOCCOC)cc12
active: BT-549 breast -20.2%
inactive: T-47D breast 22.4% | MDA-MB-435 melanoma 82.7% | SW-620 colon 83% | MCF7 breast 24.3% | HCT-116 colon 32.7% | HCC-2998 colon 87.8% | KM12 colon 35.7% | MDA-MB-468 breast 85.6%

CN1C(=O)N(C)C2SC(N/N=C/c3ccccc3)=NC21 (configuration not stated)
active: MDA-MB-435 melanoma -13.7% | MDA-MB-468 breast 10%
inactive: T-47D breast 69.5% | BT-549 breast 58.7% | SW-620 colon 38.3% | MCF7 breast 41% | HCT-116 colon 51.5% | HCC-2998 colon 81.9% | KM12 colon 46.7%

COc1cc(NC(=O)CSc2nnc(-c3ccc4nc(-c5ccc(Cl)cc5)[nH]c4c3)o2)cc(OC)c1OC
inactive: T-47D breast 13.2% | BT-549 breast 63.1% | MDA-MB-435 melanoma 67.8% | SW-620 colon 80.1% | MCF7 breast 29.1% | HCT-116 colon 37.1% | HCC-2998 colon 110% | KM12 colon 70% | MDA-MB-468 breast 58.3%

Cc1cccc2cc(-c3cc(-c4ccccc4)nc(=S)[nH]3)c(Cl)nc12
inactive: T-47D breast 72.9% | BT-549 breast 53.1% | SW-620 colon 92% | MCF7 breast 68.3% | HCT-116 colon 83.3% | HCC-2998 colon 93.1% | KM12 colon 91.4% | MDA-MB-468 breast 90.6%
active: MDA-MB-435 melanoma -6.63%

Cc1noc2c(Cc3ccc([N+](=O)[O-])cc3)nn(CC(=O)N/N=C/c3ccc(Cl)cc3)c(=O)c12
active: MDA-MB-468 breast 5.37%
inactive: T-47D breast 43.8% | BT-549 breast 56% | MDA-MB-435 melanoma 76.3% | SW-620 colon 68.2% | MCF7 breast 52.5% | HCT-116 colon 21.7% | HCC-2998 colon 70.7% | KM12 colon 69.7%

CCCS(=O)(=O)c1oc(-c2ccc(F)cc2)nc1S(=O)(=O)c1ccc(F)cc1
active: T-47D breast -67.9% | BT-549 breast -32.1% | MDA-MB-435 melanoma -80.3% | SW-620 colon -77.6% | MCF7 breast -65.7% | HCT-116 colon 3.42% | HCC-2998 colon -59.8% | MDA-MB-468 breast -91.4%
inactive: KM12 colon 41.8%

O=C(NCCCCCCCCCC[P+](c1ccccc1)(c1ccccc1)c1ccccc1)c1ccc(-n2nc(-c3ccccc3O)nc2-c2ccccc2O)cc1
active: T-47D breast -51.9% | BT-549 breast -87.4% | MDA-MB-435 melanoma -81.3% | SW-620 colon -60.9% | MCF7 breast -87% | HCT-116 colon -79.4% | HCC-2998 colon -99.5% | KM12 colon -27.1% | MDA-MB-468 breast -87.7%

COc1cccc2nc(Nc3cccc(NC(=O)c4ccc(CN5CCCN(C)CC5)c(C(F)(F)F)c4)c3)ccc12
active: T-47D breast -55.9% | BT-549 breast -92.5% | MDA-MB-435 melanoma -100% | SW-620 colon -97.5% | MCF7 breast -90% | HCT-116 colon -64.7% | HCC-2998 colon -96.6% | KM12 colon -63.9% | MDA-MB-468 breast -87.9%

CN1CCc2c(sc3ncnc(N/N=C/c4cn(-c5ccccc5)nc4-c4ccc(Br)cc4)c23)C1
active: MCF7 breast -3.07% | HCT-116 colon 1.25%
inactive: T-47D breast 74.2% | BT-549 breast 83.4% | MDA-MB-435 melanoma 66.1% | SW-620 colon 11% | HCC-2998 colon 27.1% | KM12 colon 44.9% | MDA-MB-468 breast 16.8%

COc1cc(-c2nc3cc(Cl)c(Cl)cc3[nH]2)ccc1OCc1nnc(-c2ccc(Br)cc2)o1
inactive: SW-620 colon 21.6% | HCC-2998 colon 69.2% | KM12 colon 46.1%
active: T-47D breast -38.4% | BT-549 breast -73.4% | MDA-MB-435 melanoma -18.7% | MCF7 breast 5.68% | HCT-116 colon 2.89% | MDA-MB-468 breast -10.9%

COC(=O)CC1CC1C1Cc2c(nc(N(C)S(C)(=O)=O)nc2C(C)C)-c2ccc(F)cc21 (configuration not stated)
inactive: T-47D breast 63.8% | BT-549 breast 64.8% | MDA-MB-435 melanoma 87.2% | SW-620 colon 66% | MCF7 breast 67.1% | HCT-116 colon 44.4% | HCC-2998 colon 101% | KM12 colon 76.2% | MDA-MB-468 breast 74.9%

COc1ccc(-c2cc(-c3cc(C(=O)c4ccc(Br)cc4)n4ccc(C)cc34)nc(N)c2C#N)cc1
inactive: T-47D breast 82.8% | BT-549 breast 104% | MDA-MB-435 melanoma 92.7% | SW-620 colon 92.3% | MCF7 breast 79.1% | HCT-116 colon 73.8% | HCC-2998 colon 103% | KM12 colon 82.1% | MDA-MB-468 breast 24.3%

O=C(Nc1nc2ccc([N+](=O)[O-])cc2s1)Nc1ccccc1I
active: T-47D breast -16.7% | BT-549 breast -18.9% | MDA-MB-435 melanoma -7.59% | SW-620 colon 7.65% | MCF7 breast -13.9% | HCT-116 colon -18.8% | HCC-2998 colon 4.48% | KM12 colon 2.86% | MDA-MB-468 breast -25.8%

N#Cc1c(-c2ccc(F)cc2)nc(SCc2ccc(F)cc2)nc1N1CCOCC1
inactive: T-47D breast 73.2% | BT-549 breast 64.3% | MDA-MB-435 melanoma 93.5% | SW-620 colon 85.5% | MCF7 breast 63.7% | HCT-116 colon 66% | HCC-2998 colon 87.4% | KM12 colon 87.2% | MDA-MB-468 breast 62.1%

O=C(CSc1nnc(-c2c[nH]c3ccccc23)n1-c1ccccc1)Nc1ccc(C(=O)/C=C/c2ccc(Cl)cc2)cc1
inactive: T-47D breast 40.3% | BT-549 breast 93.5% | MDA-MB-435 melanoma 64.1% | SW-620 colon 90.4% | HCC-2998 colon 78% | KM12 colon 64.5% | MDA-MB-468 breast 65.9%
active: MCF7 breast 6.09% | HCT-116 colon -37.3%

COC1=C[C@@]23CCC(=O)N2CCc2cc4c(cc2[C@H]3[C@H]1OC(=O)C(C)(C)O)OCO4
inactive: T-47D breast 91.6% | BT-549 breast 98.9% | MDA-MB-435 melanoma 98.4% | SW-620 colon 105% | MCF7 breast 92.7% | HCT-116 colon 101% | HCC-2998 colon 103% | KM12 colon 101% | MDA-MB-468 breast 91.5%

Nc1cccnc1/C=N/NC(=S)NCCNC(=O)c1ccc(-n2nc(-c3ccccc3O)nc2-c2ccccc2O)cc1
inactive: MDA-MB-435 melanoma 53.8% | SW-620 colon 58.5% | KM12 colon 11.6%
active: T-47D breast 7.42% | BT-549 breast -5.4% | MCF7 breast 5.17% | HCT-116 colon 7.1% | HCC-2998 colon -7.32% | MDA-MB-468 breast -56.1%

CN(C)c1ccc(/C=C/C(=O)c2ccc(NC(=O)CN3C(=O)NC(C)(c4ccccc4)C3=O)cc2)cc1 (configuration not stated)
inactive: T-47D breast 22.1% | BT-549 breast 49.6% | MDA-MB-435 melanoma 34% | SW-620 colon 74.5% | MCF7 breast 11.8% | HCT-116 colon 26.4% | HCC-2998 colon 38.5% | KM12 colon 23.7%
active: MDA-MB-468 breast 7.04%

From PubChem BioAssay (NCI)
